Experimental findings from PubChem BioAssay (NCI) are described below.

Some test systems named below: SR leukemia; RPMI-8226 leukemia; OVCAR-8 ovarian; OVCAR-5 ovarian; OVCAR-4 ovarian; SK-OV-3 ovarian; IGROV1 ovarian; OVCAR-3 ovarian; HS 578T breast; NCI/ADR-RES ovarian; T-47D breast; BT-549 breast; MDA-MB-435 melanoma; SW-620 colon; MCF7 breast; HCT-116 colon; HCC-2998 colon; KM12 colon.
Holding throughout (assay): NCI-60 one-dose screen, 48 h (100 = growth as untreated, 0 = no growth, -100 = all killed)
What all share (conditions): 10 µM unless noted

This is part of a sample that, as a whole, favours compounds with a hit. Of some 83,000 tested, about 20% had one in any assay.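 48-hour exposure, single concentration, 96-well plates; percent growth endpoint where 0 means no net growth. Active: below 10.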 Values without a mark were called inactive. The source made the active and inactive calls.

In the case of `CS(=O)(=O)c1ncc(-c2ccccc2)cn1`, the growth in the experiment on SR leukemia was 70.9%; with RPMI-8226 leukemia, 108%; in the experiment with OVCAR-8 ovarian, 99.3%; in the experiment on OVCAR-5 ovarian, 103%; with OVCAR-4 ovarian, 98.6%; in the experiment with SK-OV-3 ovarian, 108%. For the same molecule, the growth is 99.5% in the experiment on IGROV1 ovarian; 90.7% in the experiment with OVCAR-3 ovarian; 111% in the experiment on HS 578T breast; 103% in the experiment with NCI/ADR-RES ovarian; 94.4% with T-47D breast; 93.4% with BT-549 breast. For the same molecule, the growth is 95.2% in the experiment on MDA-MB-435 melanoma; 113% with SW-620 colon; 91.9% in the experiment with MCF7 breast; 96.9% in the experiment with HCT-116 colon; 104% in the experiment with HCC-2998 colon; 100% in the experiment on KM12 colon.

Turning to `COc1cc2nc(Cl)nc(Nc3cccc(C4=Nc5c(N)nc(N)nc5NC(c5ccccc5)C4)c3)c2cc1OC` (centres undefined), the growth is -1.18% (active) in the experiment on SR leukemia; 49% in the experiment with RPMI-8226 leukemia; 67.2% in the experiment on OVCAR-8 ovarian; 110% with OVCAR-5 ovarian; 96.7% with OVCAR-4 ovarian; 121% in the experiment with SK-OV-3 ovarian. Besides, the growth in the experiment on IGROV1 ovarian is 86.7%; in the experiment with OVCAR-3 ovarian, 77.7%; in the experiment with HS 578T breast it was 96.4%; in the experiment with NCI/ADR-RES ovarian, 94.1%; in the experiment with T-47D breast, 67.5%; in the experiment with BT-549 breast, 81.6%. Besides, the growth is 101% with MDA-MB-435 melanoma; 85.4% with SW-620 colon; 70.5% in the experiment with MCF7 breast; 74.6% in the experiment with HCT-116 colon; 94.3% with HCC-2998 colon; 78.3% with KM12 colon.

For `CCCCCc1ccc(S(=O)(=O)Nc2cc(-c3csc(NC(=O)CN4CCN(CCO)CC4)n3)ccc2OC)cc1`, the growth in the experiment with SR leukemia was -13.2% (active); in the experiment on RPMI-8226 leukemia, -16.9% (active); with OVCAR-8 ovarian, 82.1%; in the experiment on OVCAR-5 ovarian, 86.1%; in the experiment on OVCAR-4 ovarian, 72.5%; in the experiment on SK-OV-3 ovarian, 78%. Moreover, the growth in the experiment on IGROV1 ovarian was 48.9%; in the experiment with OVCAR-3 ovarian it was 13.3%; in the experiment with HS 578T breast, 52.8%; in the experiment on NCI/ADR-RES ovarian it was 88.4%; in the experiment on T-47D breast, 26.8%; with BT-549 breast it was 88.7%. In addition, the growth with MDA-MB-435 melanoma is -48.6% (active); with SW-620 colon it was 1.64% (active); in the experiment with MCF7 breast, 6.28% (active); with HCT-116 colon it was -13.2% (active); in the experiment on HCC-2998 colon it was -23.4% (active); with KM12 colon, 61.2%.

As for `Clc1cccc(/C=N/Nc2nc(N/N=C/c3cccc(Cl)c3Cl)nc(N3CCCCC3)n2)c1Cl`, the growth in the experiment on SR leukemia is 33.4%; in the experiment with RPMI-8226 leukemia, 93.4%; in the experiment with OVCAR-8 ovarian, 72.9%; in the experiment on OVCAR-5 ovarian, 94%; with OVCAR-4 ovarian it was 71.5%; with SK-OV-3 ovarian, 105%. Moreover, the growth in the experiment on IGROV1 ovarian is 79.6%; in the experiment with OVCAR-3 ovarian, 8.19% (active); in the experiment on HS 578T breast, 85%; with NCI/ADR-RES ovarian it was 67.4%; in the experiment with T-47D breast, 48.3%; in the experiment on BT-549 breast, 97.3%. The growth in the experiment on MDA-MB-435 melanoma is 68.8%; in the experiment with SW-620 colon, 42.6%; with MCF7 breast, 71.2%; in the experiment with HCT-116 colon, 48.8%; in the experiment with HCC-2998 colon it was 97.4%; with KM12 colon, 67.2%.

For the molecule `O=C1[C@H]2Cc3c([nH]c4ccccc34)[C@@H](c3ccc(Br)cc3)N2C(=O)CN1C1CCN(CC2CCCCC2)CC1`, the growth in the experiment with SR leukemia is -67.6% (active); in the experiment on RPMI-8226 leukemia, -35% (active); in the experiment with OVCAR-8 ovarian it was -48.5% (active); with OVCAR-5 ovarian it was -84.6% (active); in the experiment on OVCAR-4 ovarian, -64% (active); in the experiment with SK-OV-3 ovarian it was 64.7%. In addition, the growth is -82.2% (active) in the experiment on IGROV1 ovarian; -90% (active) in the experiment with OVCAR-3 ovarian; -56.4% (active) with HS 578T breast; -83.8% (active) in the experiment on NCI/ADR-RES ovarian; 44.7% in the experiment with T-47D breast; -3.47% (active) in the experiment on BT-549 breast. Further, the growth in the experiment with MDA-MB-435 melanoma is -88% (active); in the experiment with SW-620 colon, -83.4% (active); with MCF7 breast, -99.1% (active); in the experiment on HCT-116 colon, -93.2% (active); with HCC-2998 colon it was -98.8% (active); in the experiment on KM12 colon, -90.1% (active).

Turning to `CC(=O)O[C@@H]1C(=O)N(c2cnccn2)[C@H]1c1ccccc1[N+](=O)[O-]`, the growth with SR leukemia is 11.5%; in the experiment on RPMI-8226 leukemia, 13.3%; with OVCAR-8 ovarian it was -20.5% (active); with OVCAR-5 ovarian, 26.8%; in the experiment with OVCAR-4 ovarian it was 66.6%; with SK-OV-3 ovarian, 32.6%. Moreover, the growth in the experiment with IGROV1 ovarian is 13.6%; in the experiment with OVCAR-3 ovarian, 2.08% (active); with HS 578T breast it was 13.8%; with NCI/ADR-RES ovarian it was 26.7%; with T-47D breast, 85.2%; in the experiment with BT-549 breast it was -13.3% (active). The growth was -38.7% (active) in the experiment on MDA-MB-435 melanoma; 20.1% in the experiment on SW-620 colon; 15.5% in the experiment with MCF7 breast; -14.2% (active) in the experiment on HCT-116 colon; 31.5% in the experiment on HCC-2998 colon; -2.26% (active) in the experiment with KM12 colon.

In the case of `CC(=O)c1cc(C(=O)c2ccc(Br)cc2)n2cc(C)cc(C)c12`, the growth is 77.1% in the experiment on SR leukemia; 62.9% in the experiment with RPMI-8226 leukemia; 98.9% in the experiment on OVCAR-8 ovarian; 89.8% in the experiment with OVCAR-5 ovarian; 93.4% in the experiment on OVCAR-4 ovarian; 94.9% with SK-OV-3 ovarian. The growth in the experiment with IGROV1 ovarian was 85.6%; in the experiment with OVCAR-3 ovarian, 112%; in the experiment on HS 578T breast, 95.9%; in the experiment on NCI/ADR-RES ovarian, 86.3%; with T-47D breast, 78.8%; in the experiment with BT-549 breast it was 79%. Further, the growth in the experiment with MDA-MB-435 melanoma was 97.7%; with SW-620 colon it was 103%; in the experiment on MCF7 breast it was 85.3%; in the experiment on HCT-116 colon it was 85.7%; with HCC-2998 colon it was 82.6%; in the experiment on KM12 colon, 97.5%.

Regarding `O=C(CNc1nc(-c2cccc([N+](=O)[O-])c2)cs1)Nc1cccc(Cl)c1`, the growth was 94.9% with SR leukemia; 98% with RPMI-8226 leukemia; 101% in the experiment with OVCAR-8 ovarian; 105% in the experiment on OVCAR-5 ovarian; 102% with OVCAR-4 ovarian; 107% with SK-OV-3 ovarian. For the same molecule, the growth with IGROV1 ovarian was 102%; in the experiment with OVCAR-3 ovarian it was 116%; in the experiment on HS 578T breast, 110%; in the experiment with NCI/ADR-RES ovarian it was 105%; in the experiment on T-47D breast it was 100%; with BT-549 breast it was 91.7%. The growth in the experiment with MDA-MB-435 melanoma was 105%; with SW-620 colon, 105%; with MCF7 breast, 91.3%; in the experiment on HCT-116 colon it was 112%; with HCC-2998 colon, 115%; with KM12 colon it was 100%.
